# Results filed as inconclusive are left out. A number with no mark means an inactive call. Calls of active or inactive are those of the source. Calls follow the shape of the dose curve; as a rule, active = well fitted inhibition curve with a large enough effect; inconclusive = small, poorly fitted or top-dose-only effect; inactive = flat fitted curve, though single readings scatter.
# How the values were obtained:
# HEK293 = test: Cytotoxic Profiling of Annotated Libraries Using Quantitative High-Throughput Screening (AID 1296008); conditions: Five cell lines viability, CellTiter-Glo ATP luminescence, 48-72 h; max response: hits give low values; also: potency is read from the fitted curve at half-maximal effect; as to max response: % is scaled to controls: 0 for no effect and ±100 for the full control effect
# Summary of the method: (§1)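 Compounds were pin-transferred onto cells and incubated 48 or 72 hr at 37 degree Celsius, 95% humidity. CellTiter-Glo was added, plates sat 10 min at room temperature, then ATP-coupled luminescence was imaged as the viability read-out.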
# HaCat [1] = test: as above; conditions: Five cell lines viability, CellTiter-Glo ATP luminescence, 48-72 h; max response: hits give low values
# Summary of the method: as §1
# KB-3-1 = test: as above; conditions: Five cell lines viability, CellTiter-Glo ATP luminescence, 48-72 h; max response: hits give low values
# Summary of the method: as §1
# NIH3T3 = test: as above; conditions: Five cell lines viability, CellTiter-Glo ATP luminescence, 48-72 h; max response: hits give low values
# Summary of the method: as §1
# HACAT [2] = test: qHTS assay to identify novel small-molecules to repurpose for Merkel cell carcinoma treatment (AID 1296009); conditions: MCC and control cell lines, CellTiter-Glo viability, 72 h; series mostly up to 44.8 µM
# Summary of the method: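 Luminescence from CellTiter-Glo, read 10 min after addition at room temperature, reported viability following a 72 hr, 37 degree celsius treatment with NPC or MIPE compounds in titration; values normalized to plate controls.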
# Also: nearly all actives have a fitted effect of over 60% in size.
compound,measurement,setting,value
C=C(C(=O)O)C1CCC2(C)CCCC(C)(O)C2C1 (stereo not drawn),max response,HEK293,-4.4%
same,outcome,HaCat [1],inactive
same,outcome,KB-3-1,inactive
same,outcome,NIH3T3,inactive
same,Potency,HACAT [2],inactive
OC/C=C/C=C/[C@H]1Cc2cc(O)cc(O)c2O1,max response,HEK293,-7.6%
same,max response,HaCat [1],-12.2%
same,max response,KB-3-1,6.07%
same,max response,NIH3T3,1.57%
CC(C)=CCC/C(C)=C/CC/C(C)=C/COC1OC(COC2OCC(OC3OCC(O)C(O)C3O)C(O)C2O)C(O)C(OC2OC(C)C(OC3OC(C)C(OC4OCC(OC5OC(C)C(O)C(O)C5O)C(O)C4O)C(O)C3O)C(O)C2O)C1O (stereo not drawn),max response,HEK293,4.79%
same,outcome,HaCat [1],inactive
same,max response,KB-3-1,6.01%
same,max response,NIH3T3,-0.843%
same,outcome,HACAT [2],inactive [at 9.27 µM]
C=C(C(=O)O)[C@H]1C[C@]2(C)[C@@H](O)CC[C@]23O[C@H]1C[C@@H]3C,max response,HEK293,-6.98%
same,outcome,HaCat [1],inactive
same,outcome,KB-3-1,inactive
same,max response,NIH3T3,-13.7%
same,Potency,HACAT [2],inactive
CCC(C)/C=C(C)/C=C/c1cc2c(cn1)C(=O)C(C)(OC(C)=O)C(O)=C2Cl (stereo not drawn),max response,HEK293,-0.415%
same,outcome,HaCat [1],inactive
same,outcome,KB-3-1,inactive
same,outcome,NIH3T3,inactive
same,Potency,HACAT [2],inactive
Cc1cc(C(=O)N2CCCCc3ccccc32)ccc1CNC(=O)N1CCC[C@H]1C(=O)N(C)C,max response,HEK293,-0.739%
same,max response,HaCat [1],-11%
same,max response,KB-3-1,4.93%
same,max response,NIH3T3,3.28%
COc1c2c(c(C)c3c1C(=O)OC3)OC1(C)CC(O)C34OC(OC)(CC(OC(C)=O)C3(C)C1C2)OC4(C)C (stereo not drawn),max response,HEK293,-22.1%
same,outcome,HaCat [1],inactive
same,max response,KB-3-1,1.81%
same,max response,NIH3T3,-0.676%
same,Potency,HACAT [2],inactive
CS(=O)(=O)c1ccc(-c2nnc(/C=C/c3nnc(-c4ccc(C#N)cc4)o3)n2-c2ccccc2Cl)nc1,Potency,HEK293,11.6 µM (active)
same,outcome,HaCat [1],inactive
same,max response,KB-3-1,2.94%
same,max response,NIH3T3,-6.1%
same,Potency,HACAT [2],inactive

# — PubChem BioAssay (NCATS)
